Data from PubChem BioAssay.

test system: Human papillomavirus type 1a protein E7 (residues 44-93); assay: HPV1a E7 fragment binders on microarrays, primary screen, biochemical, small-molecule microarray, residues 44-93, 635 nm fluorescence (AID 1108); conditions: small-molecule microarray binding, fluorescence 635 nm; higher = more signal;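 also: E7 fragment applied at 1 µg/mL in TBST for 1 h at 4 C; score combines spot fluorescence with its signal to noise ratio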

Going from `C=CCC(OC(C)=O)[C@@H]1[C@@H](N(Cc2cc3ccccc3o2)C(=O)c2ccc(C)cc2)c2cc(OCCCO)ccc2N1C(=O)Cc1ccc2ccccc2c1` (stereo partly specified) to `[N-]=[N+]=Nc1ccccc1C[C@]1(C(=O)NCc2ccccc2)N=C(c2ccc(OCCCO)cc2)O[C@H]1c1ccccc1`, the composite z-score rises from -0.494 to 1.08.

Going from `COC(=O)[C@H](Cc1ccccc1)N1CC(/C=C/C2CC2)=C[C@@H]1[C@@H](O)Cc1ccccc1` to `Cc1ccc(S[C@]2(C(=O)NCc3ccccc3)CC(=O)N(C(C)C)[C@@H]2c2ccc(CO)cc2I)cc1`, the composite z-score rises from 1.31 to 1.34.

First: C=C1C2CC3C(=C4C(CO[C@@H]4[C@H]4CCCN4S(=O)(=O)c4ccccc4[N+](=O)[O-])C4C(=O)N(C)C(=O)C34)CC2C(=O)N1C (stereo partly specified)
Second: C=C(/C=C/CNS(=O)(=O)c1ccc(C)cc1)[C@H](O)[C@H]1CCCN1S(=O)(=O)c1ccccc1[N+](=O)[O-]
The composite z-score of the first is lower: -1.04 for the first, -0.197 for the second.

Compared with `COc1ccccc1CN1C(=O)c2ccccc2[C@](Cc2ccccc2I)(C(=O)NC(C)C)[C@@H]1c1ccc(CO)cc1`, `CC(C)CNC(=O)[C@@H]1c2ccccc2C(=O)N(Cc2cc(F)cc(C(F)(F)F)c2)[C@H]1c1ccc(CO)cc1` is lower in composite z-score: 1.46 for the first, -0.0365 for the second.

First: O=C1NC(=O)C2C1C=CC(C(O)c1ccc3c(c1)OCO3)N2Nc1ccccn1 (stereo unspecified)
Second: COc1ccc(NN2C(C(O)c3ccco3)C=CC3C(=O)N(C4CCCCC4)C(=O)C32)cc1 (stereo unspecified)
The composite z-score of the first is lower: -0.945 for the first, 1.42 for the second.

Compared with `[N-]=[N+]=NCc1ccccc1C[C@@]1(C(N)=O)N=C(c2ccc(OCCCO)cc2)O[C@@H]1c1ccccc1CN=[N+]=[N-]`, `[N-]=[N+]=NCc1ccccc1[C@H]1OC(c2ccc(OCCCO)cc2)=N[C@@]1(CCS(=O)(=O)c1ccccc1)C(N)=O` is lower in composite z-score: 1.43 for the first, 1.11 for the second.

First: COCCCNC(=O)[C@]1(Cc2ccccc2CN=[N+]=[N-])N=C(c2ccc(OCCCO)cc2)O[C@@H]1c1ccccc1
Second: C=CC[C@@]1(C(=O)O)N=C(c2ccc(OCCCO)cc2)O[C@@H]1c1ccccc1
The composite z-score of the first is higher: 1.4 for the first, 1.35 for the second.

Compared with `COCCOC(=O)N1C(=O)[C@@]2(c3cc(C#CC4(O)CCCCCC4)ccc31)[C@H](C(=O)N1CCCCCCC1)[C@H]1C(=O)O[C@H](c3ccccc3)[C@H](c3ccccc3)N1[C@@H]2c1ccc(OCCO)cc1`, `COCCOC(=O)N1C(=O)[C@@]2(c3cc(C#CCNC(N)=O)ccc31)[C@H](C(=O)N1CCCCCCC1)[C@H]1C(=O)O[C@H](c3ccccc3)[C@H](c3ccccc3)N1[C@@H]2c1ccc(O)cc1` is lower in composite z-score: 1.33 for the first, 0.964 for the second.

First: CN(C)CCCCNC(=O)[C@H]1C[C@H]2C(=O)N3CCC[C@H]3C(=O)N2[C@H]1c1ccc(O)cc1
Second: COc1cc(CO)cc(I)c1O[C@H]1C=C(C(=O)NCCO)C[C@@H](N(CC2CCCCC2)C(=O)c2ccc(C(F)(F)F)cc2)[C@@H]1O
The composite z-score of the first is lower: -1.11 for the first, 1.15 for the second.

Compared with `O=C1O[C@H](c2ccccc2)[C@H](c2ccccc2)N2[C@H]1[C@@H](C(=O)O)[C@]1(C(=O)Nc3ccccc31)[C@H]2c1ccc(O)cc1`, `NC(=O)NCC#Cc1ccc2c(c1)[C@]1(C(=O)N2)[C@H](C(=O)Nc2nc3ccccc3s2)[C@H]2C(=O)O[C@H](c3ccccc3)[C@H](c3ccccc3)N2[C@@H]1c1ccc(O)cc1` is higher in composite z-score: 0.49 for the first, 0.944 for the second.

Going from `CN1C(=O)C2C(C1=O)C1C=C(c3ccc(CO)cc3)C2C(c2cccs2)N1Cc1cccc(OC(F)(F)F)c1` (stereo unspecified) to `NC(=O)N1C(=O)C2C(C1=O)C1C=C(c3ccc(CO)cc3)C2C(C2CC2)N1Cc1sc2ccccc2c1Cl` (stereo unspecified), the composite z-score falls from 1.4 to 0.0882.

Going from `C=CCN1C(=O)[C@@]2(O[C@@H](CCO)[C@H]([Si](C)(C)c3ccc(OC)cc3)[C@H]2C)c2cc(N3C(=O)c4ccccc4Oc4ccccc43)ccc21` to `COc1ccc([Si](C)(C)[C@@H]2[C@@H](CCO)O[C@]3(C(=O)N(Cc4cccc(N5C(=O)c6cccc7cccc5c67)c4)c4ccccc43)[C@H]2C)cc1`, the composite z-score rises from -0.719 to 1.21.

Going from `CCOC(=O)C1=CC[C@@H](c2ccc([N+](=O)[O-])cc2)N(S(=O)(=O)c2ccc(C)cc2)[C@H]1c1ccccc1` to `COc1ccc(C(O)C2C=CC3C(=O)N(c4ccccc4)C(=O)C3N2Nc2ccc(C#N)cc2)c2ccccc12` (stereo unspecified), the composite z-score falls from 1.4 to 0.596.

Going from `COc1ccc([Si](C)(C)[C@H]2[C@H](CCn3cc([C@H](O)c4ccccc4)nn3)O[C@@]3(C(=O)N(Cc4ccc(N5CCC5=O)cc4)c4ccccc43)[C@@H]2C)cc1` to `COc1cc2c(cc1OC)CN(C(=O)[C@H]1[C@@H]3C(=O)O[C@@H](c4ccccc4)[C@@H](c4ccccc4)N3[C@@H](c3ccc(OCCO)cc3)[C@]13C(=O)Nc1ccc(C#CCCO)cc13)CC2`, the composite z-score rises from 0.73 to 1.43.

Going from `CON(C)C(=O)C=C1C[C@@H](c2cccc(Cl)c2)O[C@@H](c2cccc(Cl)c2)O1` to `C=CCN1C(=O)[C@]2(CC=C)N=C(c3ccc(OCCCO)cc3)O[C@@H]2c2ccccc21`, the composite z-score rises from 0.151 to 1.37.

Compared with `O=C1O[C@@H](c2ccccc2)[C@@H](c2ccccc2)N2[C@@H](c3ccccc3OCCO)[C@]3(C(=O)Nc4ccccc43)[C@@H](C(=O)NC[C@H](O)c3ccccc3)[C@H]12`, `COCCOC(=O)N1C(=O)[C@@]2(c3cc(C#Cc4ccc(OC)cc4)ccc31)[C@H](C(=O)NC[C@H](O)c1ccccc1)[C@H]1C(=O)O[C@H](c3ccccc3)[C@H](c3ccccc3)N1[C@@H]2c1ccc(O)cc1` is higher in composite z-score: 0.705 for the first, 0.872 for the second.

First: C=C(/C(=C/C[C@@H](OC(=O)c1ccncc1)c1ccc(OCCO)cc1)c1cc(C(=O)OC)ccc1OC)C(C)C
Second: C=C(C(=O)CC[C@H](OC(=O)c1cccnc1)c1ccc(CO)o1)C(C)C
The composite z-score of the first is higher: 1.38 for the first, 0.362 for the second.

Going from `COC(=O)C1(Cc2ccccc2)C=C2C(=C(C(C)C)C(=O)C2C)CN1` (stereo unspecified) to `COc1ccc(C#Cc2ccc3c(c2)[C@]2(C(=O)N3)[C@H](C(=O)N3CCc4cc(OC)c(OC)cc4C3)[C@H]3C(=O)O[C@H](c4ccccc4)[C@H](c4ccccc4)N3[C@@H]2c2ccc(O)cc2)cc1`, the composite z-score rises from -0.549 to 1.38.
